What all share (assay): protein-binding microarray (PBM); PBM: ~300 nM protein, 6 mM HEPES pH 7.8, 80 mM KCl, 0.5 mM EDTA, 0.5 mM EGTA, 6% glycerol, 35 ng/ul poly-dIdC, 1% milk, 1 h, room temperature; Ap Aiptasia and Nv Nematostella (sea anemones) / Co Capsaspora / Aq Amphimedon (sponge) / Dm Drosophila / Hu human; RHD is the Rel homology domain; high values mean tight binding
Conditions in all cases: dsDNA, one strand shown

Test [1] concerns the target T1, GST-Ap-NF-kB RHD (Exaiptasia pallida (Aiptasia), UniProt A0A913YAJ5 2-422).
T1 sequence: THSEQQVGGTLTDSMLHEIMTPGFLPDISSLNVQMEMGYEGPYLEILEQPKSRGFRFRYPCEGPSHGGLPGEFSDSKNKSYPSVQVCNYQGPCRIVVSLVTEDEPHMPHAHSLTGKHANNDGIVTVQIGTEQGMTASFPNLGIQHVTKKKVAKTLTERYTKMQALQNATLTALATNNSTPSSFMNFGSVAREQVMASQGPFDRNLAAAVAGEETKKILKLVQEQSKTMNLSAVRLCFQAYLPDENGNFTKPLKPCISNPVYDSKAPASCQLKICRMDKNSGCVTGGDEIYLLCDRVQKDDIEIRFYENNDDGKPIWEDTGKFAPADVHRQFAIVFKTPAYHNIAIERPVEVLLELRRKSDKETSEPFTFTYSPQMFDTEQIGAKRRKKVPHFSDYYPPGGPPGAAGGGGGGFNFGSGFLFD

Test [2] has as its target T2, GST-Nv-NF-kB (Cys allele) (Nematostella vectensis, UniProt E5G601 2-411).
T2 sequence: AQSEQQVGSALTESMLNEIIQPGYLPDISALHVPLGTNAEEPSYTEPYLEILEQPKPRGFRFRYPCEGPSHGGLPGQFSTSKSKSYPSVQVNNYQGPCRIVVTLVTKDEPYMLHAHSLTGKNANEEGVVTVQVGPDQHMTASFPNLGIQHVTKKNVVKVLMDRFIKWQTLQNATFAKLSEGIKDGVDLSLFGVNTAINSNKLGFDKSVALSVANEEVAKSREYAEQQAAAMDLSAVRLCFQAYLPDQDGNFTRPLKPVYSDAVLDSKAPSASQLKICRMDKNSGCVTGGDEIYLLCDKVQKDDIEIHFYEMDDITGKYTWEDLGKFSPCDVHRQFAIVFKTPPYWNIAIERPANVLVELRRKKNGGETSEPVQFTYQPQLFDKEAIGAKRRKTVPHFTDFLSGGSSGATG

For test [3], the target named is T3, GST-Co-NF-kB (Capsaspora owczarzaki, UniProt F1ARL5 200-546).
T3 sequence: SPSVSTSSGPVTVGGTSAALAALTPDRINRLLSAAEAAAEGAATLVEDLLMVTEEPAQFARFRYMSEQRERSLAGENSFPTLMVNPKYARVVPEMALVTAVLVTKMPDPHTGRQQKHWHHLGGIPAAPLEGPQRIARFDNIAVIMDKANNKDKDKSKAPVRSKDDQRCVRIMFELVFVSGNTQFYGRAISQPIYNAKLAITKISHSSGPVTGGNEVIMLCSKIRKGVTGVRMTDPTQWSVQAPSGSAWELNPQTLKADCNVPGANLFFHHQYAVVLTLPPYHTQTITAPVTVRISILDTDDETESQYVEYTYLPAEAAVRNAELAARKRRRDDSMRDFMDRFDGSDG

Test [4] addresses T4, GST-Aq-NF-kB (Amphimedon queenslandica, UniProt A9Y5G7 2-389).
T4 sequence: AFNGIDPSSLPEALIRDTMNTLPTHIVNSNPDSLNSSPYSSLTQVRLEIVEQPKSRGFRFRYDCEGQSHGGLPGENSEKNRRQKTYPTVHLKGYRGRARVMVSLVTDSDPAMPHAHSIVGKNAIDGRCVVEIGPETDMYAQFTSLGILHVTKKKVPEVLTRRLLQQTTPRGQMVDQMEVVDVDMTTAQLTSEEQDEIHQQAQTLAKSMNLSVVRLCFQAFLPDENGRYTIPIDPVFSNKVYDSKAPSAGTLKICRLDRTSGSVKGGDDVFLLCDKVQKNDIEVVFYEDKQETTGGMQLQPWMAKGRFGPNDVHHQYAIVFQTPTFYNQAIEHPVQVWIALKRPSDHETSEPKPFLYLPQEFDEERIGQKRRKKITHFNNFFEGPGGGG

For “CCGATTAACATCAACTCGGGAAATGATGTTAATCGGGTCTTGATTCGCTTGACGCTGCTG”, the binding signal in test [1] was determined as 1.08 z-score; in test [2], 2.75 z-score; in test [3], 3.32 z-score; in test [4] it was 1.73 z-score.

Turning to “CCGATTAACATCATGGGAAGGTTTGATGTTAATCGGGTCTTGATTCGCTTGACGCTGCTG”, the binding signal worked out at 1.34 z-score in test [1], 1.55 z-score in test [2], 2.28 z-score in test [3] and 1.66 z-score in test [4].

Take “CCGATTAACATCATCTGGGAAAATGATGTTAATCGGGTCTTGATTCGCTTGACGCTGCTG”: the binding signal in test [1] is 1.33 z-score; in test [2], 2.91 z-score; in test [3], 3.73 z-score; in test [4] it was 1.45 z-score.

With “CCGATTAACATCATGTTGGGAAATGATGTTAATCGGGTCTTGATTCGCTTGACGCTGCTG”, the binding signal in test [1] was found to be 1.02 z-score; in test [2], 2.29 z-score; in test [3], 2.51 z-score; in test [4] it was 1.2 z-score.

As to “CCGATTAACATCAATTTACCCACTGATGTTAATCGGGTCTTGATTCGCTTGACGCTGCTG”, the binding signal was 1.67 z-score in test [1], 1.68 z-score in test [2], 2.34 z-score in test [3] and 1.45 z-score in test [4].

Consider “CCGATTAACATCACTTTCCCAAATGATGTTAATCGGGTCTTGATTCGCTTGACGCTGCTG”, for which the binding signal came out at 1.27 z-score in test [1], 2.64 z-score in test [2], 2.28 z-score in test [3] and 1.54 z-score in test [4].

“CCGATTAACATCAAATGTGGGAATGATGTTAATCGGGTCTTGATTCGCTTGACGCTGCTG”: the binding signal is 1.11 z-score in test [1], 1.53 z-score in test [2], 3.07 z-score in test [3] and 2.21 z-score in test [4].

Take “CCGATTAACATCAAACAGGGAAATGATGTTAATCGGGTCTTGATTCGCTTGACGCTGCTG”: the binding signal in test [1] turned out to be 2.71 z-score; in test [2] it was 4.69 z-score; in test [3], 2.47 z-score; in test [4], 3.23 z-score.

For “CCGATTAACATCAGGAGTCTCCCTGATGTTAATCGGGTCTTGATTCGCTTGACGCTGCTG”, the binding signal in test [1] came out at 1.69 z-score; in test [2], 2.44 z-score; in test [3] it was 2.17 z-score; in test [4], 5.28 z-score.

On to “CCGATTAACATCAGGGGAGTGTATGATGTTAATCGGGTCTTGATTCGCTTGACGCTGCTG”, for which the binding signal in test [1] was determined as 3.6 z-score; in test [2], 3.38 z-score; in test [3], 3.2 z-score; in test [4], 2.89 z-score.

On to “CCGATTAACATCAGACATTCCCATGATGTTAATCGGGTCTTGATTCGCTTGACGCTGCTG”, for which the binding signal in test [1] is 1.46 z-score; in test [2], 2.27 z-score; in test [3], 1.37 z-score; in test [4] it was 2.26 z-score.

For “CCGATTAACATCACATCTTTCCCTGATGTTAATCGGGTCTTGATTCGCTTGACGCTGCTG”, the binding signal in test [1] came out at 2.24 z-score; in test [2] it was 3.96 z-score; in test [3], 3.84 z-score; in test [4], 4.25 z-score.

Take “CCGATTAACATCAGGGAAAAGGATGATGTTAATCGGGTCTTGATTCGCTTGACGCTGCTG”: the binding signal in test [1] is 1.79 z-score; in test [2], 3.4 z-score; in test [3], 2.73 z-score; in test [4], 2.41 z-score.

As to “CCGATTAACATCAGCTCCCCCCCTGATGTTAATCGGGTCTTGATTCGCTTGACGCTGCTG”, the binding signal was 5.26 z-score in test [1], 3.87 z-score in test [2], 5.77 z-score in test [3] and 3.99 z-score in test [4].

Take “CCGATTAACATCAGGGAAAGGGATGATGTTAATCGGGTCTTGATTCGCTTGACGCTGCTG”: the binding signal in test [1] was 2.49 z-score; in test [2], 3.29 z-score; in test [3], 2.1 z-score; in test [4] it was 2.84 z-score.

Regarding “CCGATTAACATCAGGGAATTAGATGATGTTAATCGGGTCTTGATTCGCTTGACGCTGCTG”, the binding signal in test [1] turned out to be 1.83 z-score; in test [2], 3.48 z-score; in test [3], 2.41 z-score; in test [4], 3.43 z-score.

“CCGATTAACATCAAAGCATTCCCTGATGTTAATCGGGTCTTGATTCGCTTGACGCTGCTG”: the binding signal in test [1] turned out to be 2.32 z-score; in test [2] it was 3.04 z-score; in test [3], 2.52 z-score; in test [4], 3.35 z-score.

For the origin of these results see publication PMC5700166.
